In the library only some 1.4% were active in any assay of this set; here they are far more common.
FBPA Giardia inh: Giardia lamblia aldolase inhibition | A8B2U2 | purified Giardia FBPA | Potency, µM (top dose mostly 59.6 µM), without a hit: at the highest dose activity, negative = inhibition, usual class: inhibitors | actives 0.71% (n = 290,000) | AID 2451; note: nearly all actives have a fitted effect of over 55% in size
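Giardia FBPA (40 nM reagent) was preincubated 10 min at RT with compound (up to 57.5 uM final), then substrate plus GAPDH/TPI/NAD/arsenate coupling system with diaphorase/resazurin was added; resorufin fluorescence (525/598 nm) was read after 20 min.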
Tb PYK inh: blocks Trypanosoma brucei pyruvate kinase. Q57TT1. TbPYK enzyme, Kinase-Glo Plus ATP luminescence, 45 min. Potency, µM (highest dose often 76.8 µM), without a hit: top-dose activity, negative = inhibition, most hits filed as inhibitors. actives 0.12% (n = 410,000). AID 624173; note: nearly all actives have a fitted effect of over 50% in size
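Activity of T. brucei pyruvate kinase was followed by Kinase-Glo Plus luminescence after the enzyme reacted 45 min at room temperature with 130 uM ADP (final) and substrate. Test compounds were added before ADP at multiple concentrations.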
AmpC inh detg: blocks E. coli AmpC beta-lactamase in detergent assay; AmpC hydrolysis of nitrocefin, absorbance 480 nm, 0.01% Triton; Potency, µM (doses to about 114 µM), for the others: at the top dose activity change, negative = inhibition, actives largely listed as inhibitors; actives 0.041% (n = 370,000); P00811;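 note: 0% = no-compound wells and -100% = no-enzyme wells; nearly all actives have a fitted effect of over 25% in size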
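20 mM phosphate pH 7.0 + 0.01% (detergent screen) or 0.0001% Triton X-100; 5.3 nM AmpC reagent; cpd preinc 15 min RT; nitrocefin (800 uM stock) to start; A480 q20 s × 4 min; Activity was normalised to no-enzyme and no-compound control wells.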
RE007 growth inh: less growth of the S. pombe RE007 Vpr strain. S. pombe RE007 Vpr strain, BacTiter-Glo ATP luminescence, 24 h. Potency, µM (series often up to 92.2 µM), for inactives: at the top dose activity change, negative = less growth, most hits filed as inhibitors. AID 651644. actives 0.21% (n = 360,000); active = well fitted falling curve with a large enough effect; inconclusive = small, poorly fitted or top-dose-only effect; inactive = no such curve, though single readings can be large or run the other way; note: nearly all actives have a fitted effect of over 50% in size
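Fission yeast strain RE007, carrying one chromosomally integrated HIV-1 vpr copy, was seeded at OD 0.01 in PMG+AL medium with 23 nL pinned compound. After 24 h at 30 °C and 99% humidity, viability was read by BacTiter-Glo luminescence.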
AmpC no deterg: AmpC beta-lactamase inhibition without detergent; P00811; actives 0.52% (n = 330,000); AmpC nitrocefin hydrolysis, absorbance 480 nm, 0.0001% Triton; Potency, µM (top dose mostly 57.1 µM), for inactives: top-dose activity change, negative = inhibition, usual class: inhibitors; AID 485341;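 note: plate controls were no compound for no effect and no enzyme for full effect; nearly all actives have a fitted effect of over 20% in size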
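20 mM phosphate pH 7.0 + 0.01% (detergent screen) or 0.0001% Triton X-100; 5.3 nM AmpC reagent; cpd preinc 15 min RT; nitrocefin (800 uM stock) to start; A480 q20 s × 4 min; Activity was normalised to no-enzyme and no-compound control wells.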
LmPK inhibitor: inhibitors of Leishmania mexicana pyruvate kinase; Q27686; purified LmPK, Kinase-Glo ATP luminescence, 1 h; Potency, µM (top dose mostly 57.5 µM), without a hit: at the top dose activity change, negative = inhibition, hits mostly inhibitors; actives 0.37% (n = 290,000); AID 1721
Target sequence (Q27686 whole entry, looked up): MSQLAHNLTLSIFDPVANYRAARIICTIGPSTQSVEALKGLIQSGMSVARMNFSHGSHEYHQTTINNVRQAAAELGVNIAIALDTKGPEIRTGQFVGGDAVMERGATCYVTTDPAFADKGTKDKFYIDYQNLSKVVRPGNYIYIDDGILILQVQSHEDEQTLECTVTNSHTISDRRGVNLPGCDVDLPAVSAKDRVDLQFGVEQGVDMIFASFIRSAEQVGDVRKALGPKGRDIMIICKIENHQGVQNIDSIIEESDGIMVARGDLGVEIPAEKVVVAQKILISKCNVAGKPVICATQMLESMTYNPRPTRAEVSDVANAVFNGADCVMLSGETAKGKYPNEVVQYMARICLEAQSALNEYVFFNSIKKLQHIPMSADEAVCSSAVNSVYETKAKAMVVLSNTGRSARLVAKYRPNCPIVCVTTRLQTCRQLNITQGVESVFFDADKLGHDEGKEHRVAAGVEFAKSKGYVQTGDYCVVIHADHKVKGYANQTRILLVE
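Purified LmPK (0.1 nM) converted ADP (0.1 mM) to ATP with PEP (0.5 mM) in imidazole buffer pH 7.2 with KCl and MgCl2, 1 h at room temperature. ATP was read by Kinase-Glo luminescence; data normalized to uninhibited and no-enzyme controls.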
Starred values were filed as active, the others as inactive; ? = inconclusive; / = no result shown; [ ] = remark or other dose. Unless noted, calls come from the whole dose curve; as a rule, active = well fitted curve in the direction sought with a large enough effect; inconclusive = small, poorly fitted or top-dose-only effect, or another doubt; inactive = no such curve, though single readings can be large; an effect the other way counts as inactive or inconclusive. Unless noted, % is set by controls: 0 for no effect and ±100 for the full control effect; potency is the fitted concentration of half-maximal effect.

SMILES	FBPA Giardia inh	Tb PYK inh	AmpC inh detg	RE007 growth inh	AmpC no deterg	LmPK inhibitor
CCOC(=O)CNC(=O)c1cc2c(=O)n3cccc(C)c3nc2n1C	/	2%	4%	/	/	/
CCC(C)C1OC2(C=CC1C)CC1CC(C/C=C(\C)C(OC3CC(OC)C(OC4CC(OC)C(NC(C)=O)C(C)O4)C(C)O3)C(C)/C=C/C=C3\COC4C(O)C(C)=CC(C(=O)O1)C34O)O2 (stereo not drawn) (tested in a mixture with another compound)	/	-5%	/	/	/	/
COc1cc(/C=C(\C#N)c2nc3ccccc3c(=O)[nH]2)cc(OC)c1OC	/	3%	-5%	/	/	/
CC(=O)c1ccc(NC(=O)Nc2ccc(S(=O)(=O)N3CCCC3)cc2)cc1	/	-9%	-6%	8%	14µM*	0%
Cc1nonc1C(=O)N/N=C/c1cccc(O)c1	0%	-26%	?	-23%	-10%	14µM*
O=C(Oc1cccnc1)c1ccc(Cl)c(Cl)c1	4%	-4%	-1%	32µM*	-2%	3%
C[C@@H]1CCCCO[C@H](CN(C)C(=O)Nc2cccc3ccccc23)[C@@H](C)CN([C@H](C)CO)C(=O)c2cc(N(C)C)ccc2O1	/	11µM*	/	-38%	/	/
O=C(NCCc1ccccc1)C(=O)NCC(c1cccnc1)N1CCN(c2ccc(F)cc2)CC1 (stereo not drawn)	/	4%	-7%	/	/	/
Oc1cccc(/C=N/N2CCCCC2)c1O	-12%	-2%	-1%	-19%	-15%	-9%
O=c1oc2ccccc2c2oc3cc(O)c(O)cc3c12	?	-18%	-1%	-9%	14µM*	-16%
COc1ccc(CN(CCC#N)C(=S)NC(=O)c2ccccc2)cc1	/	?	0%	16%	-25%	20µM*
S=c1[nH]nc(-c2ccc3ccccc3n2)n1-c1ccc2c(c1)OCCO2	13%	4.5µM*	-7%	-3%	-30%	8.9µM*
Cc1cc(C(C)(C)C)oc1C(=O)N(CC(=O)NC1CCCC1)Cc1ccccc1Cl	-2%	-1%	6%	5%	5.6µM*	1%
O=C(O)c1ccnc(C(=O)O)c1	1.8µM*	2%	-14%	8%	0%	3%
O=C(Nc1ccc(N2CCCCC2)cc1)c1ccccc1	2%	-17%	0%	?	-33%	3.5µM*
CCN(CC#CCC(O)(c1ccccc1)c1ccccc1)C(C)C	-3%	-14%	-2%	3%	-1%	-4%
CCOC(=O)c1c(-c2ccc(OC)cc2)csc1NC(=O)CNCc1ccco1	?	8%	10%	-19%	21%	4%
COc1cccc(-c2nc(SCC(=O)NCc3ccco3)c3c(=O)n(C)c(=O)n(C)c3n2)c1	/	0%	1%	/	/	/
O=C(c1ccc2c3n(nc2c1)-c1ccc(Cl)cc1CO3)N1CCCCC1	-7%	-19%	1%	-16%	80%	25µM*
COc1cc(OC)cc(N2C(=O)N(Cc3ccc(C(C)(C)C)cc3)c3ccccc3S2(=O)=O)c1	/	3%	8%	/	/	/
COc1ccc(-c2ccc(SCc3ccccn3)nn2)cc1OC	?	11%	4%	-9%	3%	2%
c1ccc2[nH]c(-c3ccc4c(c3)OCO4)nc2c1	/	?	/	40µM*	/	/
CCOc1ccc(CCNc2ncnc3onc(-c4ccc(Cl)cc4)c23)cc1	/	5%	7%	/	/	/
Cc1ccccc1NC(=O)Nc1nnc(N2CCCCCC2)s1	/	0%	17%	/	/	/
COc1cc2nc(CN(C)Cc3nc4ccccc4c(=O)[nH]3)[nH]c(=O)c2cc1OC	?	4%	-7%	7%	-4%	-2%
SMILES	FBPA Giardia inh	Tb PYK inh	AmpC inh detg	RE007 growth inh	AmpC no deterg	LmPK inhibitor
NS(=O)(=O)c1ccc(NC(=O)N2c3ccccc3Sc3ccccc32)cc1	14%	0%	-11%	-13%	35µM*	5%
Nc1nc(=S)c2ncn([C@@H]3O[C@H](CO)[C@@H](O)[C@H]3O)c2[nH]1	/	-9%	-13%	-7%[18.4 µM]	-11%	/
Cc1ccccc1-c1nc(CN2CCC(C(=O)N3CCC(C(N)=O)CC3)CC2)c(C)o1	6%	-5%	?	-11%	11µM*	0%
O=C1C2C3C=CC(CNS(=O)(=O)c4ccccc4[N+](=O)[O-])(O3)C2C(=O)N1c1ccccc1 (stereo not drawn)	-5%	-20%	-5%	5µM*	-36%	4%
O=C(CN1C(=O)NC2(CCCC2)C1=O)Nc1cc(C(F)(F)F)ccc1N1CCCCC1	/	5%	?	1%	35µM*	/
Cc1ccc2c(c1)-c1nc(-c3ccc4c(c3)NC(=O)CO4)cc(-c3ccccc3)c1CO2	/	-1%	3%	/	/	/
CCN(c1ncnc2c1cnn2-c1cc(Cl)ccc1C)C1CCCCC1	/	0%	6%	/	/	/
Cc1cc(C)c(S(=O)(=O)NCCS(=O)(=O)N2CCN(c3ccccc3)CC2)c(C)c1	/	3%	20%	/	/	/
O=C1CC(N2CCCCC2)C(=O)N1c1ccccc1 (stereo not drawn)	6%	2%	?	40µM*	-13%	1%
CCSC(=O)N=Nc1ccc(O)cc1	/	-12%	/	16µM*	/	/
Cc1cccc(C2CC(c3ccc(F)cc3)Nc3nc(N)nn32)c1 (stereo not drawn)	6%	1%	-9%	18%	4%	7%
CCn1c(-c2cccn(Cc3ccc(Cl)cc3Cl)c2=O)n[nH]c1=S	-5%	5.6µM*	0%	21%	-15%	11%
N#C/C(=C/c1ccc(Br)s1)C(=O)NCCc1c[nH]c2ccccc12	0%	4%	-1%	-2%	-26%	-1%
O=C(CSc1nc2ccccc2s1)c1ccc(O)cc1O	-1%	1%	-3%	-13%	7.1µM*	-1%
Cn1c(N)c(C(C[N+](=O)[O-])c2ccccc2Cl)c(=O)n(C)c1=O (stereo not drawn)	/	2%	/	40µM*	/	/
CCOC(=O)c1[nH]c(C)c(CCC(=O)N2CCN(c3cc(Cl)ccc3C)CC2)c1C	/	0%	-7%	/	/	/
CC1CCN(c2ncnc3c2cnn3-c2ccc(F)cc2)CC1	/	-4%	-4%	/	/	/
